Several values for one entry are separate records, joined by “and”; a condition that tells them apart may be missing. Equal entries are not always repeated. This is part of a sample that, as a whole, favours compounds with a hit. Of some 83,000 tested, about 20% had one in any assay.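 Activity criterion: percent growth below 10, measured after cells in 96-well plates were exposed to a single compound concentration for 48 hours.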 Unmarked numbers belong to inactive results. Activity calls are given as the source filed them.

This assay concerns MDA-MB-468 breast. Description: NCI-60 one-dose screen, 48 h (100 = growth as untreated, 0 = no growth, -100 = all killed). As to conditions: 10 µM unless noted.
Consider `CCN(CC)CCC(C(=O)O)(c1ccccc1)c1ccccc1`, for which the growth was 120%.

Consider `BrC/C=C/C[P+](c1ccccc1)(c1ccccc1)c1ccccc1`, for which the growth was 3.78% (active). Then `c1nc(N2CCOCC2)c2[nH]ccc2n1`, with 108%; and `Cc1ccc2nc(NC(=O)CSC(=S)N3CCN(Cc4ccccc4)CC3)sc2c1`, with -76.4% (active); and `Nc1nc(-c2ccc(Cl)cc2)cc(-c2cc3ccccc3oc2=O)n1`, with 94%. The same measure for `COc1cccc2c1C(=O)c1c(O)c3c(c(O)c1C2=O)CC(O)(/C(C)=N/NC(=O)CCCCC(=O)N/N=C(\C)C1(O)Cc2c(O)c4c(c(O)c2C(OC2CC(N)C(O)C(C)O2)C1)C(=O)c1c(OC)cccc1C4=O)CC3OC1CC(N)C(O)C(C)O1` (stereo unspecified): -1.37% [5 µM] (active); for `CCNC(=O)c1[nH]cc(-c2ccc(OC)cc2)c1-c1cc(OC)c(OC)c(OC)c1`: 18.5%. Then `Cc1ccc(S(=O)(=O)OC[C@@]2(C)CC[C@]3(C)CC[C@]4(C)C(=CC[C@@H]5[C@@]6(C)CCCNC(C)(C)[C@@H]6CC[C@]54C)[C@@H]3C2)cc1`, with -85.5% (active); and `COc1ccc(-c2nc3sc(-c4ccccc4)c(-c4ccccc4)n3c2/C=C/c2ccc(F)cc2)cc1`, with 82.7%. `Cc1cc(N2CCCCC2)nc(N(CCCNc2ccnc3cc(Cl)ccc23)Cc2ccco2)n1`: the growth was 6.73% (active). Then `Nc1c2c(c(O)c3c1=C(CO)C=N3)=NCCS2`, with -72% (active); and `CCOC(=O)NC(N)=O`, with 105% and 98.7%; and `CC(=O)NCNC(C)=O`, with 103%. Take `O=C(CNc1ncco1)Nc1ccc(S(=O)(=O)c2ccc(NC(=O)CNc3ncco3)cc2)cc1`: the growth was -61.7% (active). Then `CCN(C)CCCOc1ccc(/C(=C(\C)Cc2cccc(OC)c2)c2ccc(OC(C)=O)cc2)cc1`, with 101%; and `Cn1c(=O)c2[nH]c(NN)nc2n(C)c1=O`, with 122%. The same measure for `O=C(O)CSCSCC(=O)O`: 91.2%; for `COc1ccc(/C=C(\C#N)n2nnc3cc(F)c(F)cc32)c(OC)c1OC`: 35.3%; for `COc1ccc(N2CCN(CC(=O)N3CCN(c4nnc(-c5ccccc5)c(-c5ccccc5)n4)CC3)CC2)cc1`: 50.6%. Then `O=C1C(=O)c2c(nc3ccc(C(F)(F)F)cn23)-c2ccccc21`, with -65.9% (active); and `NS(=O)(=O)c1ccc(-n2ncc3c(=O)[nH]c(CN4CCN(c5cc6c(cc5F)c(=O)c(C(=O)O)cn6C5CC5)CC4)nc32)cc1`, with 95.4%; and `CC(=O)c1ccc(C)cc1`, with 98.4%. Regarding `CCCn1nc(C(=O)N2CCCCC2)c2c1CCC(N1CCC(c3ccncc3)CC1)C2` (stereo unspecified), the growth was 104%. Then `CC1(C)OCC2OC3(C(=O)O)OC(C)(C)OC3C2O1` (stereo unspecified), with 98.5%. `O=C1Nc2ccc(F)cc2/C1=N/c1nnc(Sc2ccccc2)s1`: the growth was -0.912% (active). Then `C(=C\c1c[nH]c2ccccc12)/c1ccc2ccccc2n1`, with 68.5%.

The record behind these values is PubChem BioAssay (NCI).
